Reference: ChEMBL document CHEMBL2218924, “A broad activity screen in support of a chemogenomic map for kinase signalling research and drug discovery” (Biochem J, 2013)

Tests used:
[1] = target: T1, Ephrin type-B receptor 1 (Homo sapiens) (UniProt P54762); conditions: at 10 µM
T1 sequence (whole entry): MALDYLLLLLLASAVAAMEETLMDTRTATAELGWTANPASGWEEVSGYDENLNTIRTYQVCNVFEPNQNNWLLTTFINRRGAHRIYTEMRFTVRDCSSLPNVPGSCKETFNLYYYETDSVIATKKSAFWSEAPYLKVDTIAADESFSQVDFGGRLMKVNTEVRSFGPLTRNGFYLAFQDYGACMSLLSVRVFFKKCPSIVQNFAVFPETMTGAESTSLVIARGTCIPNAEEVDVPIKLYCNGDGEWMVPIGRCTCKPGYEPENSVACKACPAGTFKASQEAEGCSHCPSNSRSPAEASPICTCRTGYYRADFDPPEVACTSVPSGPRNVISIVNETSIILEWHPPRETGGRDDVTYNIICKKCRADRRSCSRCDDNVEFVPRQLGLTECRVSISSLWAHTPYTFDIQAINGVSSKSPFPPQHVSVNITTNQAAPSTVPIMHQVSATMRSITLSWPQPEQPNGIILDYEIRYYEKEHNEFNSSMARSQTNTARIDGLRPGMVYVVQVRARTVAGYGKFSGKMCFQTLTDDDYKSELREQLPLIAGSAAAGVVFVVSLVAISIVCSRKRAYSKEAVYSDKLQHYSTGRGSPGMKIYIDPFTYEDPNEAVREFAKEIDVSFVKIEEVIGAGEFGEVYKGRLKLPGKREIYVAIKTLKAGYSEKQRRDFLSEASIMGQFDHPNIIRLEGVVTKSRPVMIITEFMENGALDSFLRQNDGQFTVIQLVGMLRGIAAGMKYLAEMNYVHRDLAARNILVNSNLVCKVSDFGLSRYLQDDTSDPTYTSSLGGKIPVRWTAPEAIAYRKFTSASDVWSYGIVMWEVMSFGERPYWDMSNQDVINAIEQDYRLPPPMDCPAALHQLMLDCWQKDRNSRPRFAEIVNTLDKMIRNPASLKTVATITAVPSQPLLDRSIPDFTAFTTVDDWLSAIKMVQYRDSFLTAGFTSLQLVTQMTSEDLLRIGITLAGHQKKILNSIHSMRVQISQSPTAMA

[2] = target: T2, Ephrin type-B receptor 2 (Homo sapiens) (UniProt P29323); conditions: at 1 µM
T2 sequence (whole entry): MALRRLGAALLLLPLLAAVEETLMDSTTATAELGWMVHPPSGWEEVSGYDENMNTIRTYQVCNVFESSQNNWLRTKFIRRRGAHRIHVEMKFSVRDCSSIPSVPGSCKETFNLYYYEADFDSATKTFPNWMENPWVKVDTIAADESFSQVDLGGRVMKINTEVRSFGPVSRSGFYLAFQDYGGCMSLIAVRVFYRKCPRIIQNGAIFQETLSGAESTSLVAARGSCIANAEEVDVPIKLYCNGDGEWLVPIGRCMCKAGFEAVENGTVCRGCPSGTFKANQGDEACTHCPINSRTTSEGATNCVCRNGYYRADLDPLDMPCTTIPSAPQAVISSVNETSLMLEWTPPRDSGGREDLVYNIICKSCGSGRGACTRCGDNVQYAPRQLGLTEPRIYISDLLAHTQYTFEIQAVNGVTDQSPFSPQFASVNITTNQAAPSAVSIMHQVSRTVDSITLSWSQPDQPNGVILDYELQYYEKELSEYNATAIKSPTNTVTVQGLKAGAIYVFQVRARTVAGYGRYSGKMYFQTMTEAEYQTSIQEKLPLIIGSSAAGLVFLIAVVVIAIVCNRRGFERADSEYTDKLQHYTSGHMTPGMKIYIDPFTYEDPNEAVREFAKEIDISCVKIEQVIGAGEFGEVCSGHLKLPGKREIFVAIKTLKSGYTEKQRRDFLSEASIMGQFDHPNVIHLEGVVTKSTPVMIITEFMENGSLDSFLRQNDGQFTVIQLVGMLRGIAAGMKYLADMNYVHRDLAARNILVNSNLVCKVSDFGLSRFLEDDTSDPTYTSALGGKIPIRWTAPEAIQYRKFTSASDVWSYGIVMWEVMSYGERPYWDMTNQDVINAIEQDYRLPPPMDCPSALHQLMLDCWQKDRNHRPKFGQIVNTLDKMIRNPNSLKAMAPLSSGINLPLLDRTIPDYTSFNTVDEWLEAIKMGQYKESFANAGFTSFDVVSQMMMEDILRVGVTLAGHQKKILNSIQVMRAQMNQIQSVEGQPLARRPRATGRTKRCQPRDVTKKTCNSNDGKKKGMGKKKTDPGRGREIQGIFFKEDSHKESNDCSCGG

[3] = target: T2, Ephrin type-B receptor 2 (Homo sapiens); conditions: at 10 µM
[4] = target: T3, Ephrin type-B receptor 3 (Homo sapiens) (UniProt P54753); conditions: at 1 µM
T3 sequence (whole entry): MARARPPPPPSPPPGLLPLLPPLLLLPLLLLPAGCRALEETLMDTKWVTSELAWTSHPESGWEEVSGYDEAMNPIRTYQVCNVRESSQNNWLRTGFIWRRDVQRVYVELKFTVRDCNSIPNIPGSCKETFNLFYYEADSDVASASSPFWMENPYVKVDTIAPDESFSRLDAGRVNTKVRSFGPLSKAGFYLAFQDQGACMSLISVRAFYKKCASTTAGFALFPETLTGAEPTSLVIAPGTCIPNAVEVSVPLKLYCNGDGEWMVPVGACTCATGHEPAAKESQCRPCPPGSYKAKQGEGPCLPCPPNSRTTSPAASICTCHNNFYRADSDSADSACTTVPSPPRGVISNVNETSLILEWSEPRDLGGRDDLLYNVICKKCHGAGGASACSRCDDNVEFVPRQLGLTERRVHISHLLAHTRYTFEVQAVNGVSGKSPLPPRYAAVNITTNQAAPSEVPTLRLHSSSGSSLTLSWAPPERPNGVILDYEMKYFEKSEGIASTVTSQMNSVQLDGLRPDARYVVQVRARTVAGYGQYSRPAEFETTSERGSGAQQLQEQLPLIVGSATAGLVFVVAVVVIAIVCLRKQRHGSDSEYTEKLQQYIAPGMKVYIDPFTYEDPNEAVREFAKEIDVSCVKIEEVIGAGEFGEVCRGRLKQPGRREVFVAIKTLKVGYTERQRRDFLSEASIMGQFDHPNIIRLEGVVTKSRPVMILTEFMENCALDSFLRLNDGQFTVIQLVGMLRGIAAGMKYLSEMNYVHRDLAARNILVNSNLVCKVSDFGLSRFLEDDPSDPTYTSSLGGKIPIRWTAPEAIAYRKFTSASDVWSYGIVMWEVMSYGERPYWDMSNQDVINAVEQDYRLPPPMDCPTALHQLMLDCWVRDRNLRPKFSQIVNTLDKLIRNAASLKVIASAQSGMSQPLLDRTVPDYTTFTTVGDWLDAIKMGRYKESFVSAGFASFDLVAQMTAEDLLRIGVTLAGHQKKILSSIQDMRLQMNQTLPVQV

[5] = target: T3, Ephrin type-B receptor 3 (Homo sapiens); conditions: at 10 µM
[6] = target: T4, Ephrin type-B receptor 4 (Homo sapiens) (UniProt P54760); conditions: at 1 µM
T4 sequence (whole entry): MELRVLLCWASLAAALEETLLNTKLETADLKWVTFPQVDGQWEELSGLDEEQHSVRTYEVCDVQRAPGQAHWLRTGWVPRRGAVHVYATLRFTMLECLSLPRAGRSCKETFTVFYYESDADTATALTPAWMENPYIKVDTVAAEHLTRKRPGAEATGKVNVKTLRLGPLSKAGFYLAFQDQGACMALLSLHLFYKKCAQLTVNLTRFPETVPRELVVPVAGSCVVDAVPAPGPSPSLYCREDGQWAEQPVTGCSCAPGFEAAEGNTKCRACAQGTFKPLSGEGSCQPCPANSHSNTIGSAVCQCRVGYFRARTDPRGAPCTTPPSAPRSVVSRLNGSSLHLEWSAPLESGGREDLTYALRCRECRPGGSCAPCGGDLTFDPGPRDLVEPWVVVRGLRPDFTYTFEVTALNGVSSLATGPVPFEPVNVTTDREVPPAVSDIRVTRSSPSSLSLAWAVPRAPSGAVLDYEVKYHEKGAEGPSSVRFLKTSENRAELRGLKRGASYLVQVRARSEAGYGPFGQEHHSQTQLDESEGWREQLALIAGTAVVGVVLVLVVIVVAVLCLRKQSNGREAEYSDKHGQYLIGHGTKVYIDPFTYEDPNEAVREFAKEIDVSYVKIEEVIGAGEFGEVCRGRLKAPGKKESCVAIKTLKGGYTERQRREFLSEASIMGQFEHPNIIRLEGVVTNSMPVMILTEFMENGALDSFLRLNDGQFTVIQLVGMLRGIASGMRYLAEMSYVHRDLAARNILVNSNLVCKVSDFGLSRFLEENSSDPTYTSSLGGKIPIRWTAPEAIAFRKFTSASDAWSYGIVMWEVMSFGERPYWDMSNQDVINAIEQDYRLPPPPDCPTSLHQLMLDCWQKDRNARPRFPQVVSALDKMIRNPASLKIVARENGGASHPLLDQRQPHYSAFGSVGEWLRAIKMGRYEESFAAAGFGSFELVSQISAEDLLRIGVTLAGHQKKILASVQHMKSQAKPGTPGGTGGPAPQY

[7] = target: T4, Ephrin type-B receptor 4 (Homo sapiens); conditions: at 10 µM
[8] = target: Receptor tyrosine-protein kinase erbB-4 (Homo sapiens) (UniProt Q15303); conditions: at 1 µM
[9] = target: Receptor tyrosine-protein kinase erbB-4 (Homo sapiens) (UniProt Q15303); conditions: at 10 µM
[10] = target: Focal adhesion kinase 1 (Homo sapiens) (UniProt Q05397); conditions: at 1 µM
Focal adhesion kinase 1 (Homo sapiens), sequence (Q05397 2-1052 limits assumed): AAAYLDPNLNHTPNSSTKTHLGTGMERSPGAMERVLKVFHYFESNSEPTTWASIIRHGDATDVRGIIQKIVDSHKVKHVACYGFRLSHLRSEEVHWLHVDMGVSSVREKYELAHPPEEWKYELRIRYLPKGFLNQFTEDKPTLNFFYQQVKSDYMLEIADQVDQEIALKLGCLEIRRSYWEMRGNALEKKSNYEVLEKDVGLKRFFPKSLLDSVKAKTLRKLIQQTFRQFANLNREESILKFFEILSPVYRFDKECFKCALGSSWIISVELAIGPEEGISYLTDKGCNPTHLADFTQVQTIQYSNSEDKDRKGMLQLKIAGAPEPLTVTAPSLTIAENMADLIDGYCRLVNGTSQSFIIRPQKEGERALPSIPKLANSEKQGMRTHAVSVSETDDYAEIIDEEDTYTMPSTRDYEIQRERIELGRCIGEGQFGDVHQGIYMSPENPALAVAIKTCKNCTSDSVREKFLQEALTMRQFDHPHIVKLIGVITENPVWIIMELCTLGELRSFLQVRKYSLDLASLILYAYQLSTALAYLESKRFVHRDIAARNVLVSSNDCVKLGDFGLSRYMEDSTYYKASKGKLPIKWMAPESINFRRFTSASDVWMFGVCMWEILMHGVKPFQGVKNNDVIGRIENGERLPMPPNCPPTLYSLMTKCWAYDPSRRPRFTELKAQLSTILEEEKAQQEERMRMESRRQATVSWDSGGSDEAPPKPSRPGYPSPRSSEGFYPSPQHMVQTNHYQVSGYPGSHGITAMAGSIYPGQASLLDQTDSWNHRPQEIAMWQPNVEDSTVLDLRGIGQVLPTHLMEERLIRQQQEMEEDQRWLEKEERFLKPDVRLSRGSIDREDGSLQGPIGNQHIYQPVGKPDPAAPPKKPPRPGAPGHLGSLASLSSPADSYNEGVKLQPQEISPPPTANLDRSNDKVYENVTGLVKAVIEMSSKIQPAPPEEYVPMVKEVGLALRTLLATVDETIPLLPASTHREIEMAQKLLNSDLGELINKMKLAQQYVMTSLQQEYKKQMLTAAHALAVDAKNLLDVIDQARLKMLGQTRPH

Receptor tyrosine-protein kinase erbB-4 (Homo sapiens), sequence (Q15303 whole entry): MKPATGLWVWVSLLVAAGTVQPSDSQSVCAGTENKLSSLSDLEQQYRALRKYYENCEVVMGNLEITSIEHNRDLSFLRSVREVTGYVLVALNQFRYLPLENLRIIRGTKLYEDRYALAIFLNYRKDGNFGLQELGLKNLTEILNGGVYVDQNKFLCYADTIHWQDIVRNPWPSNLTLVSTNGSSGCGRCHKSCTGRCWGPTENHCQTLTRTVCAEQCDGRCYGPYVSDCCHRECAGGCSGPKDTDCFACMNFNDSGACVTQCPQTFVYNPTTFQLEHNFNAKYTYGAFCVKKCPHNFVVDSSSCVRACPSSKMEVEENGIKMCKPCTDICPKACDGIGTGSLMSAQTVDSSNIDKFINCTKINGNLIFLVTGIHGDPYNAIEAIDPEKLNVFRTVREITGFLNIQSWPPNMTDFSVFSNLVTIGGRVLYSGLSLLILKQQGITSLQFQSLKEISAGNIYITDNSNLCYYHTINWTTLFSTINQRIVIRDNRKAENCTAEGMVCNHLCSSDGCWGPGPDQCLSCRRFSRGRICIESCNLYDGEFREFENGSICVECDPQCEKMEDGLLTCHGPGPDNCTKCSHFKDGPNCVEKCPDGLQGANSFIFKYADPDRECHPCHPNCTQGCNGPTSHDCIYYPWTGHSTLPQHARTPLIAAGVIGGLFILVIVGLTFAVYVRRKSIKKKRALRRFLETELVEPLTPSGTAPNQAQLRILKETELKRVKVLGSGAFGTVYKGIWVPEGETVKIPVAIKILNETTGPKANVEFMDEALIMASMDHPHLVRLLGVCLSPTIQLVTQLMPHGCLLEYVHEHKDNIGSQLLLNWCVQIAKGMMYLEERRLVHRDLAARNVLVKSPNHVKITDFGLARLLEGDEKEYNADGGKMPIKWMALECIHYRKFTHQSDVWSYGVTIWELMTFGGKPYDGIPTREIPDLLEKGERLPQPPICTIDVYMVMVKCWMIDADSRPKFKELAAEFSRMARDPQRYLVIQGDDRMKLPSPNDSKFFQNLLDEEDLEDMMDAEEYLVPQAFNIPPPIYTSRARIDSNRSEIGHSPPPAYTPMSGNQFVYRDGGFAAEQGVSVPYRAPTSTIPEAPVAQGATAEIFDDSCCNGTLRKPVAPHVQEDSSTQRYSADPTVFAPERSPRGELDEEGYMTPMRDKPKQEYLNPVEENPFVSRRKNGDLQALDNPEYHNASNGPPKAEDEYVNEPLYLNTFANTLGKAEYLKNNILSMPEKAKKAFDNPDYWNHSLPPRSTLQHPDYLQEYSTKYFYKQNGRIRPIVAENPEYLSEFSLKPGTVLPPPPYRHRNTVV

## O=C1NC(=O)/C(=C\c2ccc3nccnc3c2)S1
[1]
  residual activity: 96%
[2]
  residual activity: 98%
[3]
  residual activity: 119%
[4]
  residual activity: 113% (inactive)
[5]
  residual activity: 104%
[6]
  residual activity: 95%
[7]
  residual activity: 111%
[8]
  residual activity: 88%
[9]
  residual activity: 92%
[10]
  residual activity: 90%
